From the supplement of paper PMC4954754
± gives the uncertainty stated by the source.

Assays:
[1] = system: HEK293T-Rex XBP1-RLuc; test: XBP1-RLuc splicing reporter activation, triplicate, relative to 500 nM thapsigargin (% of thapsigargin); higher = stronger IRE1/XBP1s reporter activation; details: 6.8 µM; 18 h; screen: confirmation
Description: (§1)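 HEK293T-Rex cells stably expressing the ERSE-firefly luciferase (BiP promoter, ATF6-preferring) or XBP1-splicing Renilla luciferase (IRE1/XBP1s) reporter, 1536-well plates, compound at 6.8 µM for 18 hr at 37 °C; luminescence read […] and expressed as % activation = 100*(compound - median DMSO)/(median 500 nM thapsigargin - median DMSO). Primary screen was single-pass; confirmation screen in triplicate (mean ± SD).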

[2] = system: HEK293T-Rex ERSE-FLuc; test: ERSE-FLuc reporter activation, triplicate confirmation, relative to 500 nM thapsigargin (% of thapsigargin); higher = stronger ATF6/ERSE reporter activation; details: 6.8 µM; 18 h; screen: confirmation
Description: as §1

Oc1cccc(Nc2nc(-c3ccc(O)c(O)c3)cs2)c1
XBP1-RLuc splicing reporter activation [1]: 17.5 ± 0.67
ERSE-FLuc reporter activation [2]: 26.1 ± 6.7

COc1ccc(N(C(=O)c2ccccc2)S(=O)(=O)c2cc(OC)ccc2OC)cc1
XBP1-RLuc splicing reporter activation [1]: 59.2 ± 7.4
ERSE-FLuc reporter activation [2]: 103 ± 9.2

Cc1ccc2nc(/C(C#N)=C\c3cc(Cl)cc4c3OCOC4)[nH]c2c1
XBP1-RLuc splicing reporter activation [1]: 12.1 ± 2.3
ERSE-FLuc reporter activation [2]: 51.3 ± 9.8

COc1ccc(/C=N/c2sc3c(c2C(N)=O)CCCC3)cc1
XBP1-RLuc splicing reporter activation [1]: 2.45 ± 0.41
ERSE-FLuc reporter activation [2]: 26.4 ± 4.8

Nc1ccc2nc(-c3ccc(Br)cc3)[nH]c2c1
XBP1-RLuc splicing reporter activation [1]: 12.5 ± 2
ERSE-FLuc reporter activation [2]: 36.7 ± 10

COC(=O)c1ccc(C(=O)Nc2ccccc2N)cc1
XBP1-RLuc splicing reporter activation [1]: 9.29 ± 0.17
ERSE-FLuc reporter activation [2]: 32.9 ± 4.2

Cc1ccc(C(=O)Nc2sc3c(c2C#N)CCC3)cc1
XBP1-RLuc splicing reporter activation [1]: 4.62 ± 0.97
ERSE-FLuc reporter activation [2]: 27.4 ± 2.7

CS(=O)(=O)c1ncc(Cl)c(C(=O)C(C#N)c2nc3ccccc3s2)n1 (stereo unspecified)
XBP1-RLuc splicing reporter activation [1]: 19.5 ± 4.9
ERSE-FLuc reporter activation [2]: 42.3 ± 12

c1ccc2cc(-c3cnnc(N4CCOCC4)n3)ccc2c1
XBP1-RLuc splicing reporter activation [1]: 1.22 ± 0.96
ERSE-FLuc reporter activation [2]: 29 ± 8.7

O=C(N/N=C\C(Br)=C\c1ccccc1)c1n[nH]c2c1CCCC2
XBP1-RLuc splicing reporter activation [1]: 7.86 ± 1.6
ERSE-FLuc reporter activation [2]: 35 ± 4.1

N#Cc1ccc(-c2cccs2)nc1SCc1ccccn1
XBP1-RLuc splicing reporter activation [1]: 0.766 ± 2.5
ERSE-FLuc reporter activation [2]: 25.2 ± 6.2

COc1ccc(/C(C)=N/OC/C(O)=C(\C#N)c2nc3ccccc3[nH]2)cc1OC
XBP1-RLuc splicing reporter activation [1]: 24.6 ± 1.4
ERSE-FLuc reporter activation [2]: 31.3 ± 11

Cc1ccc(O)c(NC(=O)c2cc(CC(C)C)on2)c1
XBP1-RLuc splicing reporter activation [1]: 30.2 ± 2.4
ERSE-FLuc reporter activation [2]: 84.4 ± 15

CCC(=O)N(Cc1cc2cc(C)ccc2n2nnnc12)C1CCCC1
XBP1-RLuc splicing reporter activation [1]: 4.74 ± 0.41
ERSE-FLuc reporter activation [2]: 33.5 ± 2.4

COc1ccccc1-c1cnnc(N/N=C/c2c[nH]c3ccccc23)n1
XBP1-RLuc splicing reporter activation [1]: 8 ± 0.78
ERSE-FLuc reporter activation [2]: 37.9 ± 9.7

CN(C)c1ccc(C2C(C#N)=C(N)Oc3c2sc2ccccc32)cc1[N+](=O)[O-] (stereo unspecified)
XBP1-RLuc splicing reporter activation [1]: 9.04 ± 0.83
ERSE-FLuc reporter activation [2]: 26 ± 0.29

O=C(N/N=C/c1ccc2c(c1)OCO2)c1cccc(F)c1
XBP1-RLuc splicing reporter activation [1]: 1.67 ± 0.99
ERSE-FLuc reporter activation [2]: 27.1 ± 2.4

CN(C)c1ccc(/C=N/NC(=O)c2cccc(Br)c2)cc1
XBP1-RLuc splicing reporter activation [1]: 1.93 ± 3.2
ERSE-FLuc reporter activation [2]: 26.5 ± 2.7

CCCc1cc(C(=O)Nc2cc(C)ccc2O)no1
XBP1-RLuc splicing reporter activation [1]: 24.5 ± 4.7
ERSE-FLuc reporter activation [2]: 83.4 ± 6.3

CC(C)c1ccc(NC(=O)/C=C/c2ccco2)cc1
XBP1-RLuc splicing reporter activation [1]: 4 ± 0.68
ERSE-FLuc reporter activation [2]: 26.6 ± 5.9

Cc1ccc(O)c(NC(=O)c2cc(-c3cccnc3)on2)c1
XBP1-RLuc splicing reporter activation [1]: 19.8 ± 0.85
ERSE-FLuc reporter activation [2]: 70 ± 3.2

Cc1ccc(O)c(N/C=C/C(=O)c2ccc(F)cc2)c1
XBP1-RLuc splicing reporter activation [1]: 10.3 ± 7.9
ERSE-FLuc reporter activation [2]: 140 ± 17

COc1c(O)cc2oc(-c3ccc(O)c(O)c3)cc(=O)c2c1O
XBP1-RLuc splicing reporter activation [1]: 53.7 ± 3.8
ERSE-FLuc reporter activation [2]: 133 ± 21

CC(=O)Oc1cc(N2CCOCC2)c(OC(C)=O)c2c1C(=O)c1ccccc1C2=O
XBP1-RLuc splicing reporter activation [1]: 8.79 ± 2
ERSE-FLuc reporter activation [2]: 45 ± 8

O=C(NCCc1ccc(O)cc1)c1ccc2nc(-c3csc4ccccc34)sc2c1
XBP1-RLuc splicing reporter activation [1]: 18.8 ± 1.8
ERSE-FLuc reporter activation [2]: 103 ± 23

CC(C)c1ccc(/C=N\NC(=O)c2ccccc2)cc1
XBP1-RLuc splicing reporter activation [1]: 6.81 ± 0.33
ERSE-FLuc reporter activation [2]: 27.4 ± 3.1

O=[N+]([O-])c1ccccc1NC(=S)N/N=C/c1ccc(O)c(O)c1
XBP1-RLuc splicing reporter activation [1]: 8.61 ± 0.81
ERSE-FLuc reporter activation [2]: 33.2 ± 4.3

Nc1c(C(=O)Nc2ccccc2)sc2nc3c(cc12)CCCCC3
XBP1-RLuc splicing reporter activation [1]: 12.6 ± 4.7
ERSE-FLuc reporter activation [2]: 35.6 ± 5.3
